# High-throughput results (PubChem BioAssay)
# Rows were chosen to be rich in hits. Some 2.3% of all compounds tested hit in one or more screens of this group.
# CHO-K1 Ca antag: counter-screen for M1 antagonists: effect in parental CHO-K1 cells | AID 602250 | inhibition, % at 3 µM | ATP-induced calcium, Fluo-8 fluorescence | 360,000 compounds, 0.6% hits;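 active = inhibition above a per-plate cutoff, the plate's mean sample inhibition plus 3 SD, cut at about 24% in these data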;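 note: 0% = DMSO plus EC80 ATP and 100% = DMSO alone without ATP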
# M1 PAM parental: counter-screen for M1 PAMs: effect in parental CHO-K1 cells | ATP EC20, Fluo-8 calcium fluorescence; 0% at ATP EC20, 100% at ATP max | activation, % at 3 µM | 360,000 compounds, 0.02% hits;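 active = activation above the run cutoff, the mean activation of all test compounds plus 3 SD, cut at about 40% in these data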;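 note: peak over basal fluorescence ratio in a 140 s read after ATP addition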
# CHO-K1 Ca ag: counter-screen for M1 agonists: effect in parental CHO-K1 cells; 360,000 compounds, 0.48% hits; activation, % at 3 µM; Fluo-8 calcium fluorescence; scaled to maximal ATP response, vehicle zero; AID 602248; in the data active = activation above about 15%;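 note: untransfected CHO-K1 host cells lacking M1 receptor as counterscreen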
# CHRM1 agonist: human M1 muscarinic receptor agonism. CHO-K1 hM1, Fluo-8 calcium fluorescence, agonist mode; 0% DMSO, 100% acetylcholine EC100. AID 588814. 360,000 compounds, 0.33% hits. activation, % at 3 µM;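 active = activation above the run's mean compound activation plus 3 SD, cut at about 16% in these data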;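 note: peak over basal fluorescence ratio within a 140 s kinetic read after compound addition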
# Target sequence (P11229 whole entry, looked up): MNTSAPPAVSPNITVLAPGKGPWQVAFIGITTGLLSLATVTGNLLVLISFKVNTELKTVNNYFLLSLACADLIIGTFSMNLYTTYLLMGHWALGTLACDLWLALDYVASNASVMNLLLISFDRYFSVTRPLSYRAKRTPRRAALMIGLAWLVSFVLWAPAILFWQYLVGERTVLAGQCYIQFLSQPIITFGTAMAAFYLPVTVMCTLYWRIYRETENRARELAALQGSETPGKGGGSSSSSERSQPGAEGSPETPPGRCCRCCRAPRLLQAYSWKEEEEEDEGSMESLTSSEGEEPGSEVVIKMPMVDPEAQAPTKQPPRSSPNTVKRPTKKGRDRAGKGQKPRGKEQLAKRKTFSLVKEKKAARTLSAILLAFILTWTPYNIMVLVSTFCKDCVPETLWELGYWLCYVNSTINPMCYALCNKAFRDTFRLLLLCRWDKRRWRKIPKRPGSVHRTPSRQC
# M1 antag: antagonists of human M1 muscarinic receptor. P11229. CHO-K1 hM1, Fluo-8 calcium fluorescence, ACh EC80 antagonist. inhibition, % at 3 µM. 360,000 compounds, 1.3% hits. AID 588852;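 active = percent inhibition above its own plate's cutoff, namely the mean of that plate's compound wells plus 3 SD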;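 note: peak over basal fluorescence ratio during 140 s after agonist addition; 0% = ACh EC80 plus DMSO and 100% = DMSO alone without agonist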
# CHRM1 PAM: positive allosteric modulators of human M1 muscarinic receptor; activation, % at 3 µM; CHO-K1 hM1, Fluo-8 calcium fluorescence, ACh EC20; 0% = ACh EC20, 100% = maximal ACh; 360,000 compounds, 0.088% hits; P11229; in the data active = activation above about 19%, passing the limit was not always enough
# * marks the source's active call; other numbers are inactive results.
SMILES,CHO-K1 Ca antag,M1 PAM parental,CHO-K1 Ca ag,CHRM1 agonist,M1 antag,CHRM1 PAM
CCC(C)(C#CCN1CCCCC1)OCCC#N (stereo not drawn),-2,11,0,-12,69*,-26
O=C(CCc1ccccn1)N1CCCC(Nc2cccc(F)c2)C1 (stereo not drawn),-2,12,1,27*,-1,8
Nc1c([N+](=O)[O-])c(=O)sc2ccccc12,-1,10,15*,-5,-5,10
COc1cc(=O)[nH]c(SC(C)C(=O)Nc2cc(C)on2)n1 (stereo not drawn),-16,14,1,-3,-3,9
COC(CNC(=O)C1CCCN(S(=O)(=O)c2c(C)noc2/C=C/c2cccs2)C1)OC (stereo not drawn),-2,12,15*,-2,3,6
Cc1ccnc(NC(=O)c2cccc(S(=O)(=O)N3CCN(c4ccc(F)cc4)CC3)c2)c1,-8,-7,1,-2,-14,6
C=CC[N+]1(CC#CCOC(c2ccccc2)c2ccccc2)CCOCC1,1,-2,0,-14,49*,-28
CCOc1cc(CNc2ncn[nH]2)ccc1OCC(=O)NC(C)(C)C,4,1,0,0,0,4
COc1ccc2c(c1)OC[C@H]1[C@H]2N2C(=O)c3cc(Cl)ccc3NC(=O)[C@@]2(C)[C@H]1c1ccccc1,-15,19,1,-8,25,-16
CC1(C)CC(Cc2ccc(Cl)nc2)N(C(=O)OC(C)(C)C)C1 (stereo not drawn),-6,2,0,-4,-11,7
COc1ccc(NC(=O)CCN2CCN(S(=O)(=O)c3cc(Cl)ccc3Cl)CC2)cc1,-44,58*,10,9,-8,0
O=C(c1ccccc1)N1CCN(S(=O)(=O)c2ccccc2)CC1,-8,21,1,-3,102*,3
O=C(CCNS(=O)(=O)c1ccc(Br)s1)NCc1ccc(F)cc1,29*,-16,0,-5,6,-5
CC(Sc1nncs1)C(=O)Nc1ccc2c(c1)OCCO2 (stereo not drawn),25*,9,0,-2,-4,10
CCc1nnc(NC(=O)CCC(=O)N2CCN(c3cccc(Cl)c3)CC2)s1,-15,19,1,1,-20,15
COc1ccccc1NC(=O)CSc1nc(O)c(Cc2ccccc2)c(=O)[nH]1,3,4,0,-3,-18,11
O=C(O)c1cc([N+](=O)[O-])ccc1NCc1ccccc1,13,-6,0,-2,3,-2
Cc1cc(C)c(NC(=O)CN2C(=O)NC3(CCCCC3)C2=O)c(C)c1,-19,27,2,-3,-9,8
CCn1c(SCC(=O)Nc2cccc(C)c2)nc2nc3c(cc2c1=O)COC(C)(C)C3,13,-14,16*,-5,6,-5
CC1(C)Cc2cccc(OCC(=O)Nc3ccccc3N3CCOCC3)c2O1,7,3,0,-3,30*,-13
COc1ccc(NC(=O)Nc2nnc([C@H]3C[C@H](O)[C@@H](CO)O3)s2)cc1,0,2,0,-4,-11,4
Cc1ccccc1-c1nc(NC(C)C)nc2ccsc12,-3,11,0,-9,2,-10
O=C(COC(=O)C1CCC1)Nc1cc(S(=O)(=O)N2CCOCC2)ccc1Cl,9,14,1,-1,0,1
CCCCNC(=O)C(NC(=O)c1cccc(C(F)(F)F)c1)C(=O)c1ccccc1 (stereo not drawn),-19,15,1,-2,-25,0
COC(=O)c1ccc(CN2CCN(CC(C)C)C(CCO)C2)cc1 (stereo not drawn),-11,25,1,-8,35*,-17
SMILES,CHO-K1 Ca antag,M1 PAM parental,CHO-K1 Ca ag,CHRM1 agonist,M1 antag,CHRM1 PAM
O=C1CC(c2cccnc2)c2cc3c(cc2N1)OCCO3 (stereo not drawn),11,-6,0,-1,39*,-9
CCc1ccc(Nc2n[n+](-c3ccccc3)c(-c3c(Cl)cccc3Cl)s2)cc1,8,-3,21*,19*,49*,-26
O=C(NCc1cccc(F)c1)c1cccc2c1C(=O)c1ccc(N3CCCC3)cc1S2(=O)=O,-7,13,13,27*,33*,-18
CC1CN(C(=O)COC(=O)/C=C/c2ccc(C(F)(F)F)cc2)CC(C)O1 (stereo not drawn),-5,23,3,-2,-9,6
COCCOC1CCN(C(=O)c2cc(COc3ccc(-n4cncn4)cc3)on2)CC1,-1,-3,1,-1,-4,3
COCCNC(=O)C1CCCN(Cc2ccccc2)CC1 (stereo not drawn),-7,9,0,-7,-5,5
CC(C)=CC(=O)Nc1ccc(S(=O)(=O)Nc2ccccn2)cc1,-11,1,0,2,-7,9
CC(C)CCN1CCN(Cc2cccc(-n3cccn3)c2)CC1CCO (stereo not drawn),4,-9,0,-7,0,-2
CC(C)N(C(=O)COC(=O)c1cccnc1Cl)c1ccccc1,-11,5,2,1,-38,32*
O=c1[nH]c(-c2ccccc2)ncc1OCc1ccccc1,-14,19,1,-3,-15,8
OCC1(CCCc2ccccc2)CCN(Cc2cnc(N3CCOCC3)s2)CC1,-11,-4,3,19*,6,-5
C[C@@H]1CN([C@@H](C)CO)C(=O)CCCn2cc(nn2)CO[C@H]1CN(C)S(=O)(=O)c1cccs1,8,-11,0,-2,11,-4
CC1(C(=O)NS(=O)(=O)c2cccc(F)c2)CCN1C(=O)C1(c2ccc(Cl)cc2)CCC1 (stereo not drawn),-13,12,0,-3,-17,8
COc1cccc(NC(=O)CSc2nnc3ccc(-c4ccncc4)nn23)c1,-5,5,0,-8,-6,3
CN1C(CC(=O)Nc2ccc(Cl)cc2Cl)c2ccccc2CC1(C)C (stereo not drawn),-9,13,0,-9,34*,-20
CCN(CC#CCC(O)(c1ccccc1)c1ccccc1)C(C)C,-12,14,0,-15,82*,-28
COc1cc(C)ccc1S(=O)(=O)N1CCN(C23CC4CC(CC(C4)C2)C3)CC1,-9,14,0,-9,98*,-22
Cc1ccc(C2=NS(=O)(=O)N(C)C(C(=O)Nc3ccc(F)cc3F)=C2)cc1,9,-6,10,2,34*,-24
CC(C)(C)C(=O)NNC(=O)c1cc2sccc2s1,-4,9,0,-1,-10,5
COc1ccccc1-n1c(=O)oc2ccc(Cl)cc2c1=O,-7,8,19*,2,0,4
